outcome, Potency and max activation data for 7 compounds are collected here from PubChem BioAssay (Tox21).

Values joined by “and” are separate entries in the source; they are usually repeats but may differ in a detail not shown here. Identical values can stand only once. A number with no mark means an inactive call. Records with an inconclusive call do not appear. Active and inactive are the calls of the source. Unless noted, calls come from the whole dose curve; as a rule, active = well fitted curve in the direction sought with a large enough effect in the repeat runs; inconclusive = weak or mixed curves; inactive = no such curve, though single readings can be large; an effect the other way counts as inactive or inconclusive.

Assay [1] has as its target Thyrotropin-releasing hormone receptor (Homo sapiens) (UniProt P34981). In words: qHTS assay to identify small molecule agonists of the thyrotropin-releasing hormone receptor (TRHR) signaling pathway (AID 1346891; calls by dose curve;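 note: HEK293 cells expressing TRHR with calcium dye readout; series mostly up to about 58 µM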). In short, it runs like this: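 HEK293/TRHR cells, 1500 per well, 18 h 37 °C; Ca dye 2 h 37 °C; pin-tool compound addition (agonist mode); kinetic fluorescence 3 min, 1 s reads; 15 concentrations, triplicate.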
(In general: qHTS replaces the single test concentration by a dilution series.)

Assay [2] in a line: Human pregnane X receptor (PXR) small molecule agonists, qHTS cell viability counter screen (AID 1346977). Note: nearly all actives have a fitted effect of over 50% in size. The method, boiled down: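 Fluorescence read-out (CellTiter-Fluor) of viability in PXR-Luc HepG2 cells, multiplexed with the luciferase agonist read. Compounds in DMSO added after 5hr plating; 24hr total exposure at 37C, 5% CO2.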
Assay [3] in a line: Caspase-3/7 induction in HepG2 cells by small molecules, qHTS assay (AID 1346978). Note: nearly all actives have a fitted effect of over 15% in size. The method, boiled down: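 Wild-type HepG2 cells, 2,000/well, settled 5 hr at 37 C and 5% CO2, then compound-treated for 17 hr; caspase-3/7 activity read by luminescent Caspase-Glo 3/7 after 30 min at room temperature.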
The nature of assay [4]: Caspase-3/7 induction in CHO-K1 cells by small molecules, qHTS cell viability counter screen (AID 1346979). Note: nearly all actives have a fitted effect of over 35% in size. In short, it runs like this: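 CHO-K1 wt, 1,500 cells/well; 5hr pre-incubation 37C/5% CO2; compound pin transfer (DMSO); 16hr exposure; CellTiter-Fluor added, 1hr, fluorescence read.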
Assay [5] is described as follows: Caspase-3/7 induction in CHO-K1 cells by small molecules, qHTS assay (AID 1346980). Note: nearly all actives have a fitted effect of over 15% in size. The method, boiled down: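 Wild-type CHO-K1 cells exposed to compounds for 17hr at 37 C, 5% CO2. Caspase-3/7 activity then measured by Caspase-Glo 3/7 luminescence after 30min at room temperature.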
The nature of assay [6]: Caspase-3/7 induction in HepG2 cells by small molecules, qHTS cell viability counter screen (AID 1346981). Note: series mostly up to about 92 µM; nearly all actives have a fitted effect of over 30% in size. The method, boiled down:
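Fluorescence read-out of live-cell protease activity (CellTiter-Fluor) after 1 hr with reagent. This was measured in the same wells as the caspase-3/7 luminescence, on HepG2 cells exposed to DMSO-dissolved compounds for 16 hr at 37 C.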

Assay [7] has as its target Nuclear receptor subfamily 1 group I member 2 (Homo sapiens) (UniProt O75469). In words: Human pregnane X receptor (PXR) small molecule agonists, qHTS assay (AID 1346982). Note: nearly all actives have a fitted effect of over 35% in size. Note: potency is the fitted concentration of half-maximal effect. In short, it runs like this: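 HepG2 PXR-Luc reporter line, 5% charcoal-stripped FBS; 5 hr pre-incubation, compound (DMSO) 24 hr at 37 C/5% CO2; ONE-Glo 30 min RT; luminescence read-out.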
In assay [8] the target is Acetylcholinesterase (Homo sapiens) (UniProt P22303). In words: Acetylcholinesterase (AChE) small molecule antagonists: colormetric cell-based qHTS assay (AID 1347395; calls by dose curve; note: nearly all actives have a fitted effect of over 30% in size; note: potency is the fitted concentration of half-maximal effect). The method, boiled down: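 SH-SY5Y cells; cpd 30 min 37 C; + DTNB/acetylthiocholine, 90 min 37 C; colorimetric thiocholine read; qHTS.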
Sequence of Acetylcholinesterase (Homo sapiens) (P22303 whole entry, looked up): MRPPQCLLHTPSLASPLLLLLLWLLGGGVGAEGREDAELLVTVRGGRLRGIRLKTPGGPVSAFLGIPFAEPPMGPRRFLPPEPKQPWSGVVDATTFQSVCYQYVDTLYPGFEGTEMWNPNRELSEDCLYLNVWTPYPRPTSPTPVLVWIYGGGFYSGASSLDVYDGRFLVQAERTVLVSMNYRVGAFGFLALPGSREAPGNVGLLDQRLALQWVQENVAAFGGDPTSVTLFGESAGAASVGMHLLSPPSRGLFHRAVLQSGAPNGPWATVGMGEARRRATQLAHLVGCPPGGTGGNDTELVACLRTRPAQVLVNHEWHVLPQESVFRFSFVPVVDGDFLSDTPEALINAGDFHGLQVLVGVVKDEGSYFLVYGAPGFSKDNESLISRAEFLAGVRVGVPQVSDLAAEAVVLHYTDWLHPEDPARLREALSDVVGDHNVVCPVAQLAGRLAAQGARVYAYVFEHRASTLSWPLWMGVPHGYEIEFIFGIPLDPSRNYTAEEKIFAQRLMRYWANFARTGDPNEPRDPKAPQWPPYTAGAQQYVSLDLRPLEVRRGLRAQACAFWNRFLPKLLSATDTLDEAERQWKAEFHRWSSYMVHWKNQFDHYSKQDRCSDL
Assay [9] shares this target. As to the kind of experiment: Acetylcholinesterase (AChE) small molecule antagonists: fluorescence cell-based qHTS assay (AID 1347398; calls by dose curve; note: nearly all actives have a fitted effect of over 50% in size). The following applies: Potency: AChE activity; outcome: AChE activity. The method, boiled down:
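SH-SY5Y, 2,000 cells/well, attached overnight; cmpd 30 min 37 C; acetylthiocholine/Thiolite Green cocktail 40 min RT; fluorescence Ex/Em 490/520 nm.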

Assay [10] shares this target. In words: Acetylcholinesterase (AChE) small molecule antagonists: enzyme-based qHTS assay with human liver microsomes (AID 1347399; calls by dose curve; note: nearly all actives have a fitted effect of over 60% in size). The following applies: Potency: qHTS inhibition; outcome: qHTS inhibition. In short, it runs like this: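 Recombinant human AChE (50 mU/mL in the enzyme mix) and human liver microsomes (0.25 mg/mL final) were preincubated with compound and NADPH (0.25 mg/mL final) for 30 min at 37 C. Acetylthiocholine/DTNB was then added; thiocholine was read colorimetrically after 10 min at room temperature.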

The target of assay [11] is Cytochrome P450 2D6 (Homo sapiens) (UniProt P10635). As to the kind of experiment: Cytochrome P450 Family 2 Subfamily D Member 6 (CYP2D6) small molecule antagonists: luciferase reporter qHTS assay (AID 1671196). Note: series mostly up to about 120 µM; nearly all actives have a fitted effect of over 50% in size. The method, boiled down: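 Luminogenic proluciferin substrate, CYP2D6 enzyme; 10 min RT preincubation with compound, NADPH regeneration system added, 1 h RT. Stop/detection reagent, 20 min RT, luminescence read (RLU). Signal proportional to CYP activity.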
Sequence of Cytochrome P450 2D6 (Homo sapiens) (P10635 whole entry, looked up): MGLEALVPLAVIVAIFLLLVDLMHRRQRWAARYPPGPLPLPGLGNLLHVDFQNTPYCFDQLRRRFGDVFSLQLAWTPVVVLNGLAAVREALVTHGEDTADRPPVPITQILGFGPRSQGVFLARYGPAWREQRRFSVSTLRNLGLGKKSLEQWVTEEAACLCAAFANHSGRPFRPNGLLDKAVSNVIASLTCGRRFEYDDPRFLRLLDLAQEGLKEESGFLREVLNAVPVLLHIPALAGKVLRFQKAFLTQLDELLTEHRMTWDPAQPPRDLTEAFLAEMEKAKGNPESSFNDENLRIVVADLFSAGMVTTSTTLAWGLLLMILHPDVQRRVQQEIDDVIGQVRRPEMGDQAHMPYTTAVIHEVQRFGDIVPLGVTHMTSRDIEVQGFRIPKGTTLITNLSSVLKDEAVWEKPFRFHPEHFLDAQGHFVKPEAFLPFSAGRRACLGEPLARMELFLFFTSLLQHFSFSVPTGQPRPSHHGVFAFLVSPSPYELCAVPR

The target of assay [12] is Cytochrome P450 2C19 (Homo sapiens) (UniProt P33261). As to the kind of experiment: Cytochrome P450 Family 2 Subfamily C Member 19 (CYP2C19) small molecule antagonists: luciferase reporter qHTS assay (AID 1671197). Note: nearly all actives have a fitted effect of over 65% in size. Note: potency is the fitted concentration of half-maximal effect. The method, boiled down: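 Enzyme-substrate mix with proluciferin substrate (P450-Glo CYP2C19 system) preincubated with compounds 10 min at room temperature; NADPH regeneration solution added, 37C for 1 h; detection reagent stops reaction, luminescence read after 20 min. Ketoconazole positive control.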
Sequence of Cytochrome P450 2C19 (Homo sapiens) (P33261 whole entry, looked up): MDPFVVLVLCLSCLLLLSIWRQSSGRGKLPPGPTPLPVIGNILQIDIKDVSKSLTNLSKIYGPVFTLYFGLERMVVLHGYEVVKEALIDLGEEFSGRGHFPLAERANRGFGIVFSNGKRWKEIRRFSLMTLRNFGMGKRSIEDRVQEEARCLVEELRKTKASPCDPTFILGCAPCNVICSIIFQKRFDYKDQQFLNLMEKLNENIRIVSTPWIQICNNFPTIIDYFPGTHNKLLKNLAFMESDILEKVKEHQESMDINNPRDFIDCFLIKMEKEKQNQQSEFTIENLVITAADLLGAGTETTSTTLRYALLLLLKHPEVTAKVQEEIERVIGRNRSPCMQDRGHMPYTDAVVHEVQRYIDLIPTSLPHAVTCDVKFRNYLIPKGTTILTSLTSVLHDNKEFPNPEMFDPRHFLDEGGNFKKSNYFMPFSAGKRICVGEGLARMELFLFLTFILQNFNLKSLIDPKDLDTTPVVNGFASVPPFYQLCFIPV
A general note: A reporter such as luciferase makes a cellular process visible.

For assay [13], the target named is Cytochrome P450 2C9 (Homo sapiens) (UniProt P11712). In words: Cytochrome P450 Family 2 Subfamily C Member 9 (CYP2C9) small molecule antagonists: luciferase reporter qHTS assay (AID 1671198). Note: series mostly up to about 120 µM; nearly all actives have a fitted effect of over 50% in size. In short, it runs like this:
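P450-Glo proluciferin substrate with CYP2C9 enzyme; 10 min RT preincubation, then NADPH regeneration 1 h at 37C; luciferin detection reagent 20 min RT, luminescence in relative luminescence units.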

Assay [14] concerns the target Cytochrome P450 1A2 (Homo sapiens) (UniProt P05177). As to the kind of experiment: Cytochrome P450 Family 1 Subfamily A Member 2 (CYP1A2) small molecule antagonists: luciferase reporter qHTS assay (AID 1671199). Note: nearly all actives have a fitted effect of over 50% in size. Note: potency is the fitted concentration of half-maximal effect. In short, it runs like this:
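Luminescence readout (relative luminescence units) after luciferin detection reagent, 20 min RT. Preceded by 1 h room-temperature CYP1A2 reaction with NADPH regeneration solution following 10 min compound preincubation with enzyme and proluciferin substrate. Furafylline positive control.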

In assay [15] the target is Voltage-gated inwardly rectifying potassium channel KCNH2 (Homo sapiens) (UniProt Q12809). In words: Human Ether-a-go-go-Related Gene (hERG) channel small molecule antagonists: fluorescence cell-based qHTS assay (AID 1671200). In short, it runs like this: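 Read-out: thallium influx as a surrogate for potassium, tracked as fluorescence (480 nm ex/540 nm em) every second for 2 min after Stimulus Buffer addition in dye-loaded hERG-U2OS cells.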
Sequence of Voltage-gated inwardly rectifying potassium channel KCNH2 (Homo sapiens) (Q12809 whole entry, looked up): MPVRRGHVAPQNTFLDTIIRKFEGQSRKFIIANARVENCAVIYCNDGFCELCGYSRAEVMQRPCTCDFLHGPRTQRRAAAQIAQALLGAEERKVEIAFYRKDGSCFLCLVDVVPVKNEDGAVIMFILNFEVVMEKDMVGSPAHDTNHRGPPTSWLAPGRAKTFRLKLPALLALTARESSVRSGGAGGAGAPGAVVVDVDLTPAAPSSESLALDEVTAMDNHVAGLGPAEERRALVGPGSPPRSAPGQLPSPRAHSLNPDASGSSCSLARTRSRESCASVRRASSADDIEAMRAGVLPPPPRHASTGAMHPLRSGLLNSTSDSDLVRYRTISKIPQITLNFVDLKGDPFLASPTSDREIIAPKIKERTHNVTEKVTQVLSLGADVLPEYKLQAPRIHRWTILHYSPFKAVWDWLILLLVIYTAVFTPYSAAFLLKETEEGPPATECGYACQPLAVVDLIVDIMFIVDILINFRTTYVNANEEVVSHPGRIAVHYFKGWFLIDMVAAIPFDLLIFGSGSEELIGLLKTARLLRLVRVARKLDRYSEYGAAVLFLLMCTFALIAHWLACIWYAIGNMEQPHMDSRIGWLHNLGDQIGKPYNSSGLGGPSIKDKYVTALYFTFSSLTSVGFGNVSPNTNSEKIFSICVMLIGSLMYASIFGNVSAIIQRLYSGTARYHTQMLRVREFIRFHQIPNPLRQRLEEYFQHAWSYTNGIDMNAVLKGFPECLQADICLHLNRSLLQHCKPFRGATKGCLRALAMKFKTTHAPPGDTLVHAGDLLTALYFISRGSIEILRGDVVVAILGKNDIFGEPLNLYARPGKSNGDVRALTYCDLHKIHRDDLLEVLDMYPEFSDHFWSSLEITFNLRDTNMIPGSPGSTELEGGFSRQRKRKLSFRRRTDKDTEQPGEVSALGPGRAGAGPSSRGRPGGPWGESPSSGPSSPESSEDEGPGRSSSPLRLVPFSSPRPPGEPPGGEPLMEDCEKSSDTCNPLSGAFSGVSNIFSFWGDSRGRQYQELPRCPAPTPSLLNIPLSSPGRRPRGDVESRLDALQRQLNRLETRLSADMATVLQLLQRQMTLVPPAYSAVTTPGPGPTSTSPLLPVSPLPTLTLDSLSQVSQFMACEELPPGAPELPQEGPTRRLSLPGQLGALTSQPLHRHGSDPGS
(hERG is a cardiac potassium channel; its block is linked to QT prolongation.)

In assay [16] the target is Cytochrome P450 3A4 (Homo sapiens) (UniProt P08684). In words: Cytochrome P450 Family 3 Subfamily A Member 4 (CYP3A4) small molecule antagonists: luciferase reporter qHTS assay (AID 1671201). In short, it runs like this:
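Luminescent readout (RLU) proportional to CYP3A4 activity, from luciferin generated off a proluciferin substrate. Enzyme–substrate mix plus compound 10 min at room temp, NADPH regeneration 1 h, detection reagent 20 min.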

Assay [17] has as its target Acetylcholinesterase (Homo sapiens) (UniProt P22303). In words: Acetylcholinesterase (AChE) small molecule antagonists: enzyme-based qHTS assay (AID 1347397; calls by dose curve; note: nearly all actives have a fitted effect of over 55% in size). The following applies: Potency: AChE enzyme activity inhibition; outcome: AChE enzyme activity inhibition. In short, it runs like this:
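Colorimetric DTNB read-out of thiocholine released from acetylthiocholine by recombinant human AChE (50 mU/mL as dispensed). Compounds were preincubated 30 min at RT before substrate/DTNB addition, with a 10 min RT reaction.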

Assay [18] has as its target Nuclear receptor subfamily 1 group I member 2 (Rattus norvegicus) (UniProt Q9R1A7). In words: Rat pregnane X receptor (rPXR) activation by small molecules, qHTS assay (AID 1346983). Note: nearly all actives have a fitted effect of over 20% in size. The following applies: rPXR luciferase reporter cells, One-Glo luminescence, 24 h; stronger effect = higher value. The method, boiled down: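 Cell-based rPXR activation assay: rPXR cells, 2,000 per well, rested 5hr at 37 C, then exposed to compounds in DMSO for 24 hr at 37 C. Luciferase activity read by One-Glo luminescence after 30 min at room temperature.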

In assay [19] the target is Nuclear receptor subfamily 1 group I member 2 (Homo sapiens) (UniProt O75469). As to the kind of experiment: Human pregnane X receptor (PXR) activation by small molecules, qHTS assay (AID 1346985). Note: nearly all actives have a fitted effect of over 40% in size. The method, boiled down:
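DPX-2 cells (HepG2 co-transfected with a PXR response element and a CYP3A4-promoter luciferase construct) were seeded at 2,000 per well, rested 5 hr at 37C, then exposed to DMSO-dissolved compounds for 24 hr. Activation was read as luciferase luminescence.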
% is set by controls: 0 for no effect and ±100 for the full control effect.

Sequence of Cytochrome P450 2C9 (Homo sapiens) (P11712 whole entry, looked up): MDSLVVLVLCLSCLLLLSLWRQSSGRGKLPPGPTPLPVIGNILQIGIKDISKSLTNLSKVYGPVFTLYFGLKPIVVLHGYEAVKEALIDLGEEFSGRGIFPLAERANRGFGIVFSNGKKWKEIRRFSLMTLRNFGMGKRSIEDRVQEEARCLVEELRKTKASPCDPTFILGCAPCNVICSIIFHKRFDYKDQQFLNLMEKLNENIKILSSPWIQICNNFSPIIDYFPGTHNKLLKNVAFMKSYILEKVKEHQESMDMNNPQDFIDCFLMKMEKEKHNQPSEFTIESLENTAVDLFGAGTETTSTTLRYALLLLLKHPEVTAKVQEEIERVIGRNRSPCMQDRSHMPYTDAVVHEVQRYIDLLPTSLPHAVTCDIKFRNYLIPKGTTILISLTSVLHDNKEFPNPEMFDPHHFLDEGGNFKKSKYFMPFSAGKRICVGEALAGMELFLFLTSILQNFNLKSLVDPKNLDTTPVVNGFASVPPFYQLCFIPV
Sequence of Nuclear receptor subfamily 1 group I member 2 (Homo sapiens) (O75469 whole entry, looked up): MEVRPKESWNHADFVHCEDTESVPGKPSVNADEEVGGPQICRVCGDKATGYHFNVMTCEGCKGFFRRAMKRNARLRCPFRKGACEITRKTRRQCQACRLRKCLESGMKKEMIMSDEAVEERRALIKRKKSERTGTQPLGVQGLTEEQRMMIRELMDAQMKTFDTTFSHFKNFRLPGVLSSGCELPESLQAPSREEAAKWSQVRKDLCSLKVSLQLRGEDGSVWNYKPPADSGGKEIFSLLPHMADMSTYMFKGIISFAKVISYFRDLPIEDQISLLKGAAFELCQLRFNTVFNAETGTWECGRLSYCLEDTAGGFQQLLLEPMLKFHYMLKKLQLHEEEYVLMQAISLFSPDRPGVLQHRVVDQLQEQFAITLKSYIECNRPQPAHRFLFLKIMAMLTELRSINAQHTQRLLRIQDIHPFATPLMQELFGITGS
Sequence of Thyrotropin-releasing hormone receptor (Homo sapiens) (P34981 whole entry, looked up): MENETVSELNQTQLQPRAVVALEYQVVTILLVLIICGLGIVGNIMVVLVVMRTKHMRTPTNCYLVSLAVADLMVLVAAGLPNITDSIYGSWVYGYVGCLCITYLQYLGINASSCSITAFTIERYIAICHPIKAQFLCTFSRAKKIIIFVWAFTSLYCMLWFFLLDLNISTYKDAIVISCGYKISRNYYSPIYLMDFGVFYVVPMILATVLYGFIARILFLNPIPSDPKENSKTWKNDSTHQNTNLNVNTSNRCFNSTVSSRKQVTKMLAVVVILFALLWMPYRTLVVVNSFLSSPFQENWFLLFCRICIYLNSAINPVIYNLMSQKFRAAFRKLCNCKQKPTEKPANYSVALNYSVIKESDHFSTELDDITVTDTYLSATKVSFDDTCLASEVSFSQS
Sequence of Cytochrome P450 1A2 (Homo sapiens) (P05177 whole entry, looked up): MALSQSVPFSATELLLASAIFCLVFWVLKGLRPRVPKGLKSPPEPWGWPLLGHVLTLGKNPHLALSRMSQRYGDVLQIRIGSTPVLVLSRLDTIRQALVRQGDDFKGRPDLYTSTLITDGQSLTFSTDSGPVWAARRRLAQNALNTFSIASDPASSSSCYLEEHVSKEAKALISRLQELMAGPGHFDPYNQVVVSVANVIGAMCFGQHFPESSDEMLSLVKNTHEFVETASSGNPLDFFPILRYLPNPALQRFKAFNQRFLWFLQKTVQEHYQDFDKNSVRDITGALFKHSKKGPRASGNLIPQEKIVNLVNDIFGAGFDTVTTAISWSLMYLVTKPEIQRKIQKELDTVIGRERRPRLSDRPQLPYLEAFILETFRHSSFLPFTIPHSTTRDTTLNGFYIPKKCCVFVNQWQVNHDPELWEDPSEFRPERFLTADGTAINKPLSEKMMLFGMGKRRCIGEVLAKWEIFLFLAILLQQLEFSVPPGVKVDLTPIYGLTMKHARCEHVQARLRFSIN

Turning to `C=CC1(C)OC(=O)N(c2cc(Cl)cc(Cl)c2)C1=O` (stereo not drawn), the result in [1], in [3] and in [5] was inactive. The Potency entry in assay [2], in assay [4], in assay [6], in assay [8], in assay [9] and in assay [10] was “inactive” in each case. Moreover, the Potency entry in [11] and in assay [13] was “inactive” in each case. Further, the Potency in assay [7] was 60.8 µM (active) and 54.5 µM (active); in assay [12] it was 7.92 µM (active) and 12.6 µM (active); in assay [14] it was 5.61 µM (active) and 6.33 µM (active).

Take `BrCc1ccc(Br)cc1`: the compound was called inactive in [1], in assay [3] and in [5]. Moreover, the Potency entry in assay [2], in assay [4], in assay [6], in assay [7], in [10] and in assay [15] was “inactive” in each case. In addition, the Potency result in assay [16] is “inactive”. Also, the Potency in [8] is 71 µM (active).

Take `C(COCC1CO1)OCC1CO1` (stereo not drawn): the compound was classed as inactive in assay [1], in [3] and in [5]. Moreover, the Potency entry in assay [2], in assay [4], in assay [6], in [8], in assay [17] and in [9] was “inactive” throughout. For the same compound, the Potency result in assay [12], in assay [13], in [14], in assay [15] and in assay [16] was “inactive” each time. Further, the Potency in [7] is 48.6 µM (active).

With `OP(O)c1ccccc1`, the result in assay [1], in [3] and in [5] was inactive. Also, the Potency result in assay [2], in assay [4], in assay [6], in assay [7], in assay [8] and in assay [9] was “inactive” in each case. Moreover, the Potency entry in assay [10], in [11], in [12], in assay [13], in assay [14] and in assay [15] was “inactive” throughout. Besides, the Potency result in [16] is “inactive”.

In the case of `C[N+]1(C)CCCCC1`, the call in [1], in [3] and in assay [5] was inactive. The Potency entry in assay [2], in assay [4], in assay [6], in [7], in [11] and in [12] was “inactive” each time. In addition, the Potency result in [15] and in [16] was “inactive” in each case.

`CN(C)CCc1c[nH]c2cccc(OP(=O)(O)O)c12`: the compound was classed as inactive in [1], in [3] and in assay [5]. The Potency result in [2], in [4], in assay [6], in [7], in assay [8] and in [17] was “inactive” throughout. The Potency entry in [9], in assay [11], in assay [12], in [13], in [14] and in assay [15] was “inactive” in each case. Further, in [16], the Potency result is “inactive”.

On to `Cc1ccc(-c2nc3ccc(C)cn3c2CC(=O)N(C)C)cc1`, for which the compound was classed as inactive in assay [1], in assay [3] and in [5]. Besides, the Potency entry in [2], in [4], in [19], in assay [8], in assay [9] and in assay [10] was “inactive” in each case. In addition, the Potency result in assay [12], in [13] and in [15] was “inactive” throughout. Further, the Potency is 23.7 µM (active) in assay [7] and 27.5 µM (active) in [14]. Further, in [18], the max activation was 1.42%.
